Holding throughout (format): functional
Assay [1] concerns the target Solute carrier family 2, facilitated glucose transporter member 1 (Homo sapiens) (UniProt P11166). The assay can be described thus: ST_JUDE_LEISH: Cytotoxicity at 2uM final concentration against transgenic Leishmania Mexicana promastigotes LmGLUT1 that are glucose transport deficient and complemented with the human glucose transporter GLUT1. Activity is measured by DNA content using SYBR green in vitro.

The target in assay [2] is Hexose transporter 1 (Plasmodium falciparum) (UniProt O97467). Put plainly: ST_JUDE_LEISH: Cytotoxicity at 2uM final concentration against transgenic Leishmania Mexicana promastigotes LmPfHT that are glucose transport deficient and complemented with the Plasmodium falciparum hexose transporter. Activity is measured by DNA content using SYBR green in vitro.
Assay [3] deals with Glucose transporter (Leishmania mexicana) (UniProt O61059). Put plainly: ST_JUDE_LEISH: Cytotoxicity at 2uM final concentration against transgenic Leishmania Mexicana promastigotes LmGT2 that are glucose transport deficient and complemented with the L. Mexicana glucose transporter 2. Activity is measured by DNA content using SYBR green in vitro.

Sequence of Solute carrier family 2, facilitated glucose transporter member 1 (Homo sapiens) (P11166 whole entry): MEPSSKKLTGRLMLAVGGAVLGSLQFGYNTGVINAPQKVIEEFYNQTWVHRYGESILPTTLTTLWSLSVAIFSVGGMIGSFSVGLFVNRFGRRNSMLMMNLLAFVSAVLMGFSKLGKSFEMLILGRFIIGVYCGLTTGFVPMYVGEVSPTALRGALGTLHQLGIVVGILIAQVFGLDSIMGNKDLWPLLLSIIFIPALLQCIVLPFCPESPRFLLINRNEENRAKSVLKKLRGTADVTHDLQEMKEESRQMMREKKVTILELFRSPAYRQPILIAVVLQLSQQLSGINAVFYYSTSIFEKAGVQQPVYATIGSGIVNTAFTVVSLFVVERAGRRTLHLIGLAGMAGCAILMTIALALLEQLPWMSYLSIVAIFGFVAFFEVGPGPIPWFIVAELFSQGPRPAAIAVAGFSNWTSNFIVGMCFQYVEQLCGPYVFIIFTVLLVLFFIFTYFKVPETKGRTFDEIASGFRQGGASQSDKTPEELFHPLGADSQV

What is called inhibition is the change of the read-out against control, counted positive when it falls. As to `CCCCCCCCc1c(C)nc(C)c(I)c1O`, the inhibition is -1.12% in assay [1], 0.28% in assay [2] and -2.61% in assay [3].

Take `COc1ccc2nccc([C@@H](O)CN3CCC(NC(=O)Cn4nc(-c5ccc(C(F)(F)F)cc5)ccc4=O)CC3)c2c1`: the inhibition is 4.01% in assay [1], 3.03% in assay [2] and 1.3% in assay [3].

For the molecule `CCCCc1ccc2ncc(C(=O)OCC)c(O)c2c1`, the values for the inhibition in assay [1], in assay [2] and in assay [3] were -1.09%, -0.73% and -3.16%, respectively.

For `COc1ccc(-c2c(-c3ccc(OCc4ccccc4)cc3O)n[nH]c2C(F)(F)F)cc1`, the inhibition in assay [1] stood at 3.36%; in assay [2], 1.26%; in assay [3] it was 1.92%.

Regarding `CN(C)CCCN1C(=O)c2[nH]nc(-c3ccc(Cl)cc3O)c2C1c1ccc(Cl)cc1` (centres undefined), the results for the inhibition in assay [1], in assay [2] and in assay [3] were 0.82%, 0.66% and 1.69%, respectively.

Consider `COc1ccc(CC(=O)Nc2ccc(-c3cccc(-c4nc5cccc(C)c5[nH]4)c3)cc2)cc1O`, for which the figures for the inhibition in assay [1], in assay [2] and in assay [3] were 3.89%, 5.29% and 5.34%, respectively.

As to `O=C(CCCCCNC(=O)c1ccc(O)c(-c2ccc(Cl)c(Cl)c2)c1)NCCN1CCOCC1`, the values for the inhibition in assay [1], in assay [2] and in assay [3] were 4.35%, 3.57% and 2.65%, respectively.

`Cc1ccc(N2C(=O)C3C(C2=O)C2(c4ccccc4)C(=O)C3(c3ccccc3)C(c3ccccc3)=C2c2ccccc2)cc1` (centres undefined): the inhibition is 0.73% in assay [1], 0.67% in assay [2] and -1.83% in assay [3].

For the molecule `CN1CCN(c2nsc3ccc(-c4ccc(NC(=O)Nc5ccccc5)cc4)cc23)CC1`, the inhibition in assay [1] was 2.28%; in assay [2] it was 0.56%; in assay [3] it was 0.99%.

On to `CN1CCC[C@H]1COc1ccc(CN2CC[C@H](NC(=O)c3ccc(Cl)c(Cl)c3)C2)cc1Br`, for which the inhibition in assay [1] was 2.61%; in assay [2], 2.26%; in assay [3], 1.89%.

`COc1ccc(NC(=O)Nc2ccc(-c3ccc(-c4nc5cccc(C)c5[nH]4)s3)cc2)cc1`: the inhibition in assay [1] was determined as 4.04%; in assay [2], 4.64%; in assay [3] it was 3.71%.

As to `Cc1cc(C(F)(F)F)n2nc(C(=O)N(C)Cc3cncn3Cc3ccc(F)cc3)cc2n1`, the inhibition stood at 0.88% in assay [1], 1.29% in assay [2] and 1.49% in assay [3].

Consider `O=C(Nc1cccc(CN2CCCN(Cc3ccsc3)CC2)c1)c1cc2ccccc2s1`, for which the inhibition in assay [1] is 1.11%; in assay [2], 0.58%; in assay [3], -0.93%.

Turning to `Cc1ccn2c(N(Cc3ccccc3)C(=O)c3ccc(Cl)c(Cl)c3)c(-c3ccccc3)nc2c1`, the values for the inhibition in assay [1], in assay [2] and in assay [3] were 4.28%, 3.03% and 0.79%, respectively.

Regarding `CCNc1cc(C)nc(Nc2ccc(NC(=O)c3ccccc3Br)cc2)n1`, the inhibition in assay [1] amounted to 8.09%; in assay [2], 9.16%; in assay [3], 4.36%.

For the molecule `CC(C)NCc1ccc(-c2ccc(NC(=O)c3ccc(C#N)cc3)cc2)cc1`, the inhibition in assay [1] was 3.05%; in assay [2], 3.73%; in assay [3], 4.89%.

For the molecule `O=C(Nc1cc(Cl)cc(Cl)c1)N[C@H]1CCN(CCCCCNC(=O)C2CC2c2ccc(Cl)c(Cl)c2)C1` (some centres undefined), the values for the inhibition in assay [1], in assay [2] and in assay [3] were 0.25%, -1.16% and 2.06%, respectively.

For the molecule `CC1Cc2ccccc2N1S(=O)(=O)c1cccc(C(=O)Nc2nc(-c3ccccn3)cs2)c1` (centres undefined), the inhibition in assay [1] is 13.8%; in assay [2], 14.6%; in assay [3] it was 5.62%.

Take `O=C(/C=C/c1ccc(-c2nc3cc(F)c(F)cc3[nH]2)cc1)NCc1ccc(Cl)c(Cl)c1`: the inhibition in assay [1] is 4.53%; in assay [2], 4.32%; in assay [3], 1.96%.

`Cc1cc(NC(=O)[C@H](CC2CCCCC2)Nc2ccc(C#N)c3ccccc23)ccc1F`: the inhibition was 5.97% in assay [1], 7.28% in assay [2] and 1.62% in assay [3].

On to `O=C(Nc1ccc(-c2nc3ccccc3[nH]2)cc1)C1CCCN(CC2CC2)C1` (centres undefined), for which the inhibition in assay [1] was 12.9%; in assay [2] it was 10.8%; in assay [3], 4.89%.

With `CC(C)(C)c1ccc2[nH]c(-c3ccc(C(=O)NCc4cccc(C(F)(F)F)c4)cc3)nc2c1`, the inhibition in assay [1] was -0.02%; in assay [2] it was 0.63%; in assay [3] it was 3.09%.

`O=S1(=O)C=C(c2ccccc2)CC1`: the inhibition in assay [1] is 1.23%; in assay [2], 1.28%; in assay [3], 1.41%.

Regarding `CC(C)(C)c1ccc(CN2CCCCC(NC(=O)c3cc(-c4ccccc4F)cs3)C2)cc1` (centres undefined), the inhibition was -1.83% in assay [1], -0.56% in assay [2] and 0% in assay [3].

With `COc1cccc(-c2cc(C(F)(F)F)n3ncc(C(=O)Nc4cc(C)ccc4O)c3n2)c1`, the inhibition was 2.75% in assay [1], 3.89% in assay [2] and 3.36% in assay [3].

For `COc1cc(Nc2nccc(-c3c(-c4cccc(NC(=O)c5c(F)cccc5F)c4)nn4ccccc34)n2)cc(OC)c1OC`, the inhibition came to 20.8% in assay [1], 24.9% in assay [2] and 8.03% in assay [3].

`N=C(N)NC(=O)Nc1cc(Br)c(Br)c(Br)c1`: the inhibition in assay [1] is 3.42%; in assay [2], 3.17%; in assay [3], 1.74%.

Consider `NC1=NC2(CCCCC2)N(OCCCCCCN2C(=O)c3ccccc3C2=O)C(N)=N1`, for which the inhibition in assay [1] stood at 12.9%; in assay [2] it was 7.88%; in assay [3], 11.2%.

`CCOc1cc(Cc2cnc(N)nc2N)cc(OCC)c1-n1cccc1`: the inhibition was 5.67% in assay [1], 5.64% in assay [2] and 1.36% in assay [3].

`Cc1cnccc1/C=C/c1cccc(OCCCN2CCc3ccc(S(C)(=O)=O)cc3CC2)c1`: the inhibition in assay [1] was found to be 2.21%; in assay [2], 2.58%; in assay [3], 2.19%.

Consider `CC1(C)CC(NCCCCCCCOc2ccc(OCc3ccccc3)cc2)CC(C)(C)N1`, for which the inhibition in assay [1] turned out to be 103%; in assay [2] it was 102%; in assay [3] it was 55.4%.

For `CCN(CC)CCNC(=O)c1ccc(NC(=O)c2cc(-c3ccncc3)nc3ccccc23)cc1`, the inhibition in assay [1] is 0.16%; in assay [2], -0.76%; in assay [3], -1.61%.

Consider `O=C(/C=C/c1ccc(Cl)c(Cl)c1)NCCCCCN1CCC(NC(=O)Nc2ccccc2F)CC1`, for which the inhibition in assay [1] is 0.1%; in assay [2] it was 4.13%; in assay [3], -0.91%.

The record behind these values is ChEMBL document CHEMBL3433997, “St. Jude Leishmania screening dataset” (2016).
